{"source": "PubChem BioAssay (NCATS)", "note": "Inconclusive results are not listed. Calls of active or inactive are those of the source. Calls follow the shape of the dose curve; as a rule, active = well fitted inhibition curve with a large enough effect; inconclusive = small, poorly fitted or top-dose-only effect; inactive = flat fitted curve, though single readings scatter.", "data": [{"test": "qHTS profiling for inhibitors of Plasmodium falciparum proliferation (AID 504749);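 also: 0% = DMSO vehicle and full inhibition = artemisinin control; nearly all actives have a fitted effect of over 60% in size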", "details": "P. falciparum in erythrocytes, SYBR Green DNA, 72 h; at 28.7 µM (top of the series); parasite line B", "summary_of_the_method": "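In a 72 h erythrocytic culture (37 C, humidified, 5% CO2) at 2.5% hematocrit and 0.3% starting parasitemia, compounds were tested; SYBR Green I in detergent lysis buffer stained parasite DNA overnight.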", "values": [{"smiles": "O=C(O)c1cc(O)c2c(c1)[O][Bi][O]2", "activity, negative = inhibition": "14.4% (inactive)"}, {"smiles": "CCOc1ccc2c(c1)C(C)=CC(C)(C)N2", "activity, negative = inhibition": "-4.99% (inactive)"}, {"smiles": "CC1(C)C(C=C(Cl)Cl)C1C(=O)OCc1cccc(Oc2ccccc2)c1", "note": "(centres undefined)", "activity, negative = inhibition": "-6.77% (inactive)"}, {"smiles": "O=CCCCC=O", "activity, negative = inhibition": "0.568% (inactive)"}, {"smiles": "COCC(=O)Nc1cc(Sc2ccccc2)ccc1N=C(NC(=O)OC)NC(=O)OC", "activity, negative = inhibition": "26.6% (inactive)"}, {"smiles": "COC(F)(F)C(Cl)Cl", "activity, negative = inhibition": "-4.97% (inactive)"}, {"smiles": "CC(Cc1ccc(O)c(O)c1)C(C)Cc1ccc(O)c(O)c1", "note": "(centres undefined)", "activity, negative = inhibition": "-26.4% (inactive)"}, {"smiles": "Nc1ncnc2c1ncn2[C@@H]1O[C@H](COP(=O)(O)OP(=O)(O)OP(=O)(O)O)[C@@H](O)[C@H]1O", "activity, negative = inhibition": "9.47% (inactive)"}, {"smiles": "COC(=O)CCC(=O)CN", "activity, negative = inhibition": "8.06% (inactive)"}]}]}
